An excerpt weighted towards active compounds, which were near 2.1% of everything screened.
TDP43 rescue: TDP-43 toxicity inhibition in yeast | TDP-43 expressing yeast growth rescue, BacTiter-Glo, 24 h | Potency, µM (doses to about 46.1 µM), without a hit: at the highest dose growth rescue (activation), usual class: activators | actives 1.8% (n = 410,000) | AID 652104; note: % of control where 0% means no effect; nearly all actives have a fitted effect of over 50% in size
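Yeast expressing TDP-43 (pregrown in raffinose, seeded at OD600=0.02 in galactose medium) exposed to compounds 24 hr at 30 deg C. Growth read by BacTiter-Glo luminescence; rescue of toxicity appears as increased signal.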
aSyn rescue: inhibitors of alpha-synuclein toxicity in yeast | Yeast expressing alpha-synuclein, growth rescue, BacTiter-Glo, 24 h | Potency, µM (titrated, usually from 46.1 µM), for the others: at the highest dose growth rescue (activation), usual class: activators | actives 0.14% (n = 370,000) | AID 652106; note: % of control where 0% means no effect; nearly all actives have a fitted effect of over 65% in size
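Rescue of yeast growth: cells expressing toxic alpha-synuclein, induced in galactose at OD600 0.02, incubated with compound 24 h at 30 C. ATP luminescence quantified growth; inhibitors of toxicity appear as activators.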
Abeta yeast res: compounds reversing amyloid beta toxicity in yeast | yeast expressing A-beta42, growth rescue, OD600, 48 h; response scale: 0% DMSO, 100% iron-clioquinol control | Potency, µM (titrated, usually from 46.1 µM), most hits filed as activators | actives 0.063% (n = 410,000) | AID 1347071; note: nearly all actives have a fitted effect of over 55% in size
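Growth rescue measured by 600 nm absorbance after 48 h yeast culture at 30 C with compound. Values normalized between DMSO and an equimolar ferric chloride plus clioquinol control.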
FUS suppressor: FUS proteinopathy suppression in yeast. S. cerevisiae FUS-expressing, growth rescue, OD600, 24 h. Potency, µM (highest dose often 76.6 µM), most hits filed as activators. actives 0.24% (n = 390,000);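 note: plate controls were DMSO vehicle for no effect and reference control for full effect; nearly all actives have a fitted effect of over 55% in size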
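Steps: raffinose overnight preculture; dilution to OD 0.005 in 2% galactose minimal medium; compound addition (concentration series); 24hr at 30C, 99% humidity; absorbance read at 600 nm.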
The depositor's hits bear a star; i = inactive; ? = inconclusive; · = no result shown; [ ] = dose if it differs, or a comment. Calls come from the whole dose curve; as a rule, active = well fitted curve in the direction sought with a large enough effect; inconclusive = small, poorly fitted or top-dose-only effect, or another doubt; inactive = no such curve, though single readings can be large; an effect the other way counts as inactive or inconclusive. Potency is the fitted concentration of half-maximal effect.

SMILES	TDP43 rescue	aSyn rescue	Abeta yeast res	FUS suppressor
OCCCc1cn(-c2ccccc2)c2ccccc12	13µM*	24%	i	i
COc1cccc(-c2csc(N3CCN(C(=S)Nc4cccc(Cl)c4)CC3)n2)c1	-2%	-16%	i	i
O=C(O)c1ccc(C=NNC(=O)c2cc(-c3ccc(Cl)cc3)n[nH]2)cc1	·	·	·	i
COc1ccc(/C=N/NC(=O)C[n+]2ccccc2)c(OC)c1OC	17%	22µM*	i	i
CCC(C)NC(=O)C1CCN(S(=O)(=O)c2ccc3nc4c(c(C(=O)O)c3c2)CCCCC4)CC1 (stereo unspecified)	0%	2%	i	i
CNS(=O)(=O)c1cccc(C(=O)OCC(=O)/C=C2/N(C)c3ccccc3C2(C)C)c1	-36%	2%	i	?
Cc1cc(-n2c(C)cc(C(=O)CN3C(=O)C(=O)N(C)C3=O)c2C)no1	19%	-7%	i	i
C#CCOCCOCCOCCNc1nc(N2CCN(C(=O)[C@H]([C@@H](C)CC)n3cc(CCCN=C(N)N)nn3)CC2)nc(N2CCN(C(=O)[C@H](CCCCN)n3cc(CCC(=O)O)nn3)CC2)n1	-17%	2%	i	i
CCOC(=O)NCc1ccc(Cl)c(Cl)c1	18µM*	8%	i	i
Cc1noc(NS(=O)(=O)c2ccc(N/C=C\C(=O)c3ccncc3)cc2)c1C	9%	2%	i	i
CC1(C(=O)Nc2ccc(F)cc2F)CCN1C(=O)Cc1ccc(Cl)cc1Cl (stereo unspecified)	16µM*	14%	i	i
COc1cc(C(=O)ONC(=O)c2ccc(OC(F)F)cc2)cc(OC)c1OC	8.9µM*	-48%	?	i
COc1cc(C(O)c2nc(-c3ccc4ccccc4c3)cs2)ccc1F (stereo unspecified)	?	3%	i	i
Cc1ccc2c(c1)N(C(=O)CCC(=O)Nc1ccc(F)cc1F)CC(C)O2 (stereo unspecified)	14%	·	i	i
Cc1[nH]n(-c2ccccc2)c(=O)c1C=Nc1cccc2cccnc12	22µM*	-2%	i	·
COc1ccc(-c2noc(CSc3nnc(Cc4ccccc4)n3-c3ccc(F)cc3)n2)cc1	35µM*	·	i	14µM*
O=[N+]([O-])c1ccc(-c2c(-c3ccccc3)ncc3cc(F)ccc23)cc1	0%	-23%	i	?
C=Cc1ccc(Cn2c(C)c(C(=O)NCc3ccc4c(c3)OCO4)sc2=O)cc1	22µM*	8%	?	i
Cc1c(NC(=O)c2cc3c(s2)-c2ccccc2OC3)cccc1[N+](=O)[O-]	18%	-3%	i	i
COc1ccc(CNC(=O)C2(CC3CC(c4ccccc4)=NO3)CCN(C(=O)Cc3ccc(F)cc3)CC2)cc1 (stereo unspecified)	8%	5%	i	i
CCc1ccc2[nH]c(=O)c(C(c3nnnn3Cc3ccco3)N3CCC(C)CC3)cc2c1 (stereo unspecified)	-12%	3%	i	i
CC(=O)OCC(=O)Nc1ccc(N=Nc2ccccc2)cc1	11µM*	-15%	i	i
O=C(Nc1nc2ccccc2s1)C1CCCO1 (stereo unspecified)	0%	7%	i	i
O=c1c2ccccc2nnn1CSc1ccc2c(c1)OCCO2	11µM*	?	i	i
CC1C/C(=C/c2cccn2C)C(=O)/C(=C/c2cccn2C)C1 (stereo unspecified)	13µM*	5%	i	i
SMILES	TDP43 rescue	aSyn rescue	Abeta yeast res	FUS suppressor
O=C(NCc1ccccn1)Nc1ccc(Br)cc1Cl	24%	3%	i	i
Cc1cc(C)c(S(=O)(=O)NCCc2ccccc2)c(C)c1	4%	20µM*	i	i
Cc1ccc(Nc2ncnc3c2cnn3-c2ccccc2)c(C)c1	35µM*	3%	i	i
O=C(CSc1nc2scc(-c3ccco3)c2c(=O)n1-c1ccccc1)N1CCOCC1	-8%	0%	i	i
CC(=O)Nc1ccc(C(=O)OCCCOC(=O)c2ccc(NC(C)=O)cc2)cc1	4%	3%	i	i
COc1ccc([C@H]2CC(=O)C=C(c3cccc(F)c3OC)C2)cc1	22µM*	13%	i	i
CCS(=O)(=O)c1oc(-c2ccc(F)cc2)nc1S(=O)(=O)c1ccc(Br)cc1	28µM*	·	i	i
COc1ccccc1C1CCN(C(=O)c2cccc([N+](=O)[O-])c2)CC1	16µM*	1%	i	i
CCN(CC)c1nc(N)c2c(N)nc3c(c2c1C#N)CC(c1ccccc1)O3 (stereo unspecified)	-12%	4%	i	i
Cc1ccc(CSCCNC(=O)CCSc2ccccc2)cc1	7%	-2%	i	i
O=C1OC(/C(=C\NCc2ccccc2)[N+](=O)[O-])c2ccccc21 (stereo unspecified)	0%	11%	i	i
CCc1cc(=O)oc2cc(C)c(CN3CCCC(C)C3)c(O)c12 (stereo unspecified)	-26%	12%	i	7.1µM*
Cn1cnc(S(=O)(=O)N2CCC(C(=O)N3CCN(c4cccc(C(F)(F)F)c4)CC3)CC2)c1	-4%	·	i	i
O=C(Nc1ccc2c(c1)OCCO2)c1cccc(Br)c1	23%	-30%	i	i
COc1ccc(-c2nnn(CC(=O)N(CC(=O)NC3CCCC3)Cc3cccs3)n2)cc1OC	-15%	1%	i	?
O=C(c1ccc(N2CCCC2=O)cc1)N1CCN(c2ccccc2Cl)CC1	16µM*	5%[1.84 µM]	i	i
CCCn1c(CC)nc([N+](=O)[O-])c1S(=O)(=O)c1ccccc1	25µM*	6%	i	i
COc1ccc(N2C(=O)CC(N3CCC(O)(c4ccc(Br)cc4)CC3)C2=O)cc1 (stereo unspecified)	20µM*	9%	i	i
Cc1nn(Cc2ccc([N+](=O)[O-])cc2)c(=O)n1N(C)c1ncc(C(F)(F)F)cc1Cl	?	7%	i	i
Cn1c(-c2nonc2N)nc2ccccc21	?	15%	i	i
COc1ccc(CCNC(=O)c2c(N)no[n+]2[O-])cc1OC	·	-1%	i	i
Cc1cc(C(=O)NN)c(C)o1	0%	-2%	i	i
COc1ccc(C(O)c2nc(-c3cccc(C(C)C)c3)cs2)cc1 (stereo unspecified)	35µM*	0%	i	i
Cc1ccc(C)c(CN2C(=O)COc3ccc(C(=O)c4ccccc4C(=O)O)cc32)c1	-4%	10%	i	i
Cc1ccc(-c2noc(/C=C/c3ccccc3)n2)cc1	-16%	-14%	i	i
Fc1ccccc1Nc1ncnc2c1nnn2Cc1ccccc1	11µM*	0%	?	i

Screens as filed in PubChem.
